Reference: the supplement of paper PMC10849652
About 7,900 targets were measured; listed, in parts, are those with a hit and a random draw of the rest. About 0.6% of all pairs of compound and target were hits. A number with no mark means an inactive call.

Tests used:
Test in all cases: log2 fold change, soluble protein after heating vs DMSO (PISA); higher = thermal stabilisation; K562 cells, 10 uM, 30 min; active = over 0.2 and 3.5 SD of the protein, either way, in both replicates (recomputed)
erlotinib = compound: C#Cc1cccc(Nc2ncnc3cc(OCCOC)c(OCCOC)cc23)c1 [erlotinib]
Summary of the method: (§1)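 Values are thermal stability changes relative to control samples and are taken from duplicates. They are stated as log2 fold changes. Before quantification by TMTpro 16plex LC-MS/MS with equalised channel sums, K562 cells at 2×10^6 cells/mL were treated with 10 μM compound for 30 min, heated in aliquots for 3 min across 48°C-58°C, pooled, extracted in PBS with 0.5% NP-40 at 4°C, and centrifuged at 21,000xg for 90 min to give the soluble supernatant.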

[1] = compound: C/C(=N\NC(=O)C1=CC(=CC=C1)S(=O)(=O)N2CCOCC2)/C3=C(C=CC(=C3)Cl)O
Summary of the method: as §1

[2] = compound: C1=CC(=C(C=C1Cl)C2=NC3=NC=CN=C3C(=N2)NC4=CC=NC=C4)F
Summary of the method: as §1

[3] = compound: C1=CC(=CC=C1C2=NC3=C(N2)C=C(C=C3)C(=O)N)OC4=CC=C(C=C4)Cl
Summary of the method: as §1

[4] = compound: C1=CC2=C(C=CC(=C2)/C=C\3/C(=O)NC(=NCC4=CC=CS4)S3)N=C1
Summary of the method: as §1

[5] = compound: C1=CC2=NC=CN=C2C=C1/C=C/3\C(=O)NC(=O)S3
Summary of the method: as §1

[6] = compound: C1=CC=C(C=C1)C2=NC(=C(N2)C3=CC=NC=C3)C4=CC(=C(C=C4)Cl)O
Summary of the method: as §1

[7] = compound: C1=CC=C2C(=C1)C3=NNC4=CC=CC(=C43)C2=O
Summary of the method: as §1

[8] = compound: C1CCN(C1)C(=O)NC2=CC=CC(=C2)NC3=NC=C(C(=N3)NCCC4=CN=CN4)Br
Summary of the method: as §1

[9] = compound: C1CN(CCC1(CC2=CC=C(C=C2)Cl)N)C3=NC=NC4=C3C=CN4
Summary of the method: as §1

IRAK-1-4 Inhibitor I = compound: C1COCCN1CCN2C3=CC=CC=C3N=C2NC(=O)C4=CC(=CC=C4)[N+](=O)[O-] [IRAK-1-4 Inhibitor I]
Summary of the method: as §1

ibrutinib = compound: C=CC(=O)N1CCC[C@@H](n2nc(-c3ccc(Oc4ccccc4)cc3)c3c(N)ncnc32)C1 [ibrutinib]
Summary of the method: as §1

[10] = compound: CC(=O)c1cnc2ccc(-c3cc(Cl)c(O)c(Cl)c3)nc2c1N[C@H]1CC[C@H](CN(C)C)CC1
Summary of the method: as §1

ralimetinib = compound: CC(C)(C)Cn1c(N)nc2ccc(-c3[nH]c(C(C)(C)C)nc3-c3ccc(F)cc3)nc21 [ralimetinib]
Summary of the method: as §1

[11] = compound: CC(C)(O)CC(=O)NCCn1ccc2ncnc(Nc3ccc(Oc4cccc(C(F)(F)F)c4)c(Cl)c3)c21
Summary of the method: as §1

[12] = compound: CC(C)C1=C2N=C(C=C(N2N=C1)NCC3=CC=CC=C3)NCCCCCCN
Summary of the method: as §1

[13] = compound: CC(C)C[C@@H](C=O)NC(=O)[C@H](CC(C)C)NC(=O)[C@H](CC(C)C)NC(=O)OCc1ccccc1
Summary of the method: as §1

pinometostat = compound: CC(C)N(C[C@H]1O[C@@H](n2cnc3c(N)ncnc32)[C@H](O)[C@@H]1O)[C@H]1C[C@@H](CCc2nc3cc(C(C)(C)C)ccc3[nH]2)C1 [pinometostat]
Summary of the method: as §1

[14] = compound: CC1=C(C(CC(=O)N1)C2=CC=C(C=C2)C(F)(F)F)C(=O)NC3=C(C=C4C(=C3)C=NN4)F
Summary of the method: as §1

[15] = compound: CC1=C(C2=C(C=C1)C(=O)C3=CC=CC=C3N2CCCN)C
Summary of the method: as §1

UniProt P49336, sequence (P49336 whole entry, looked up): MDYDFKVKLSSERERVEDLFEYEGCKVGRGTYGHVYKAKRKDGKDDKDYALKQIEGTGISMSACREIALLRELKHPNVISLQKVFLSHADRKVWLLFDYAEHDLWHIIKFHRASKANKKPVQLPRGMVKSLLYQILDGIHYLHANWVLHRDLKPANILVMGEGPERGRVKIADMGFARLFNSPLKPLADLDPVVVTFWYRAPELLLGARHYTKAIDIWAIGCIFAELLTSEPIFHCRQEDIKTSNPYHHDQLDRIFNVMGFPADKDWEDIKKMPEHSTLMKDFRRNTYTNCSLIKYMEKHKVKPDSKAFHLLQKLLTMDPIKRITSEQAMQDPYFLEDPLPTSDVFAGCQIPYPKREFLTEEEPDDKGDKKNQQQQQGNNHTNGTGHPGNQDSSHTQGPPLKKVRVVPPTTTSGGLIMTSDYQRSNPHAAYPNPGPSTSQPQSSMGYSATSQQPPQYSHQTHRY
UniProt P09497, sequence (P09497 whole entry, looked up): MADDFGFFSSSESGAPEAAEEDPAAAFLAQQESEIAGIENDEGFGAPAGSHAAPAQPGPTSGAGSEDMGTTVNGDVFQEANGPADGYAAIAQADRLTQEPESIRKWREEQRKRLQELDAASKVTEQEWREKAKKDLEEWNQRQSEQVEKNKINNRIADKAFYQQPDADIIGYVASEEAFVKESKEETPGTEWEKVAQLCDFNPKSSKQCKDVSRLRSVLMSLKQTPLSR
UniProt P61024, sequence (P61024 whole entry, looked up): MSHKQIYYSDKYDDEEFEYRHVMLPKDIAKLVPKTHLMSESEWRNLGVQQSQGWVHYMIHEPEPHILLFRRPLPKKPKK
UniProt Q96SZ6, sequence (Q96SZ6 whole entry, looked up): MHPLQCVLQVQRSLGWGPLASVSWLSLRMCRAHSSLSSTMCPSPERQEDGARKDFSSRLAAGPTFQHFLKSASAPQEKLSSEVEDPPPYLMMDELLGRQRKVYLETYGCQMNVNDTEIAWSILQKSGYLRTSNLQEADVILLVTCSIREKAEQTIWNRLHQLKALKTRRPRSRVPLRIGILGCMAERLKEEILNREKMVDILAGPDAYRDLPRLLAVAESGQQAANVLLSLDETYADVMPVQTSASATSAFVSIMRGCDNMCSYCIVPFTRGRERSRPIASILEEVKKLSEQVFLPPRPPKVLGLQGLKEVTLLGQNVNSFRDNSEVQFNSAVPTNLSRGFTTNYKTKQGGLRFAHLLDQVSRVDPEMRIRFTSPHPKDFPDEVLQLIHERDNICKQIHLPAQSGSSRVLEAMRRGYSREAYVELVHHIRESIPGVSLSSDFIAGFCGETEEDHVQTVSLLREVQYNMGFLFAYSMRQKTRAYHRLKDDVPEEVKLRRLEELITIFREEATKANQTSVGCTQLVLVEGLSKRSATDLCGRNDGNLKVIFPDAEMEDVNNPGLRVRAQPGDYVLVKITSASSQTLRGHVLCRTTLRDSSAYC
UniProt P86791, sequence (P86791 whole entry, looked up): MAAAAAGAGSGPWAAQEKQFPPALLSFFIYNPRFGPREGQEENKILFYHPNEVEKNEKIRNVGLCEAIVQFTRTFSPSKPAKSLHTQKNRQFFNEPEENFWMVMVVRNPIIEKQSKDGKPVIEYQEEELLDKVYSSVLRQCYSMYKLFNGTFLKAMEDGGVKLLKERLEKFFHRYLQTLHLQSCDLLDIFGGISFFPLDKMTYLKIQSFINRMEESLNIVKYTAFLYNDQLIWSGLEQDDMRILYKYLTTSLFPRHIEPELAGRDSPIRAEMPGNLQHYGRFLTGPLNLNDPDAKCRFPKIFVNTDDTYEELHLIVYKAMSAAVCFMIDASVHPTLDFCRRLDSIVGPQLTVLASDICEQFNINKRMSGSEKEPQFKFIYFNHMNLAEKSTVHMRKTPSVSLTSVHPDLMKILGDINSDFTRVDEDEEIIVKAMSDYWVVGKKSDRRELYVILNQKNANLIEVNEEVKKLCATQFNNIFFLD
UniProt Q6UUV9, sequence (Q6UUV9 whole entry, looked up): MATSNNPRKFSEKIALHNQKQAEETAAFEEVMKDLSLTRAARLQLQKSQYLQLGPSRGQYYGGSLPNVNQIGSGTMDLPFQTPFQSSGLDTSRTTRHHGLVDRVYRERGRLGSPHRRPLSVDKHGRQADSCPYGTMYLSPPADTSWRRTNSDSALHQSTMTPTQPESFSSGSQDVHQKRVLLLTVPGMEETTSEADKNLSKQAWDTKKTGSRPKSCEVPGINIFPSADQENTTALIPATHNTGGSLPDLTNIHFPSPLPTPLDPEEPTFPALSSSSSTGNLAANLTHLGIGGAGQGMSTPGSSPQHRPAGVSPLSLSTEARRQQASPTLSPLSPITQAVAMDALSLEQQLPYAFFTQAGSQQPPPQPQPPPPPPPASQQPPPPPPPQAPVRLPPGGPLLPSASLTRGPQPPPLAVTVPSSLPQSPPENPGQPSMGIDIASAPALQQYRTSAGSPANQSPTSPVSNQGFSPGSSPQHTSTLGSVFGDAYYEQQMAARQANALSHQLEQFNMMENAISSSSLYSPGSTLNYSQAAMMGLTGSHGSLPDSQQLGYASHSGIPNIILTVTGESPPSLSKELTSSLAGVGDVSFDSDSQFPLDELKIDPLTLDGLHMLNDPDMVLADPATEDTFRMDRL
UniProt Q9Y5P4, sequence (Q9Y5P4 whole entry, looked up): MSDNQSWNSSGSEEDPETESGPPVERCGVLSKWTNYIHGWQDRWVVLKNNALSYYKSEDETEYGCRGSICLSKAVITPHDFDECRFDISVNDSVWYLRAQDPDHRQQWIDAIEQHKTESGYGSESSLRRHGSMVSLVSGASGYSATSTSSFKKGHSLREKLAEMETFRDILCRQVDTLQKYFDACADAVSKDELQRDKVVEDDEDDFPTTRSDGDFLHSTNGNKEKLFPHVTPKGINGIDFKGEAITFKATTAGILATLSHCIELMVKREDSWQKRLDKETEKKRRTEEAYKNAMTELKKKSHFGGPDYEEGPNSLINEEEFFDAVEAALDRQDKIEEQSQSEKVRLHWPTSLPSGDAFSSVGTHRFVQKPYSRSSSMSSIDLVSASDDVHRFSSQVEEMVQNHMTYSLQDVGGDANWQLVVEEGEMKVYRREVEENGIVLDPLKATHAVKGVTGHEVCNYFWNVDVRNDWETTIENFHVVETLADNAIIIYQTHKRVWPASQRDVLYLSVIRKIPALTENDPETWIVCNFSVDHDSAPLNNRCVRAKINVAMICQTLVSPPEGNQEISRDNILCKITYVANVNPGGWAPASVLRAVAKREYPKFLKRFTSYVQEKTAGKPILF
UniProt P16152, sequence (P16152 whole entry, looked up): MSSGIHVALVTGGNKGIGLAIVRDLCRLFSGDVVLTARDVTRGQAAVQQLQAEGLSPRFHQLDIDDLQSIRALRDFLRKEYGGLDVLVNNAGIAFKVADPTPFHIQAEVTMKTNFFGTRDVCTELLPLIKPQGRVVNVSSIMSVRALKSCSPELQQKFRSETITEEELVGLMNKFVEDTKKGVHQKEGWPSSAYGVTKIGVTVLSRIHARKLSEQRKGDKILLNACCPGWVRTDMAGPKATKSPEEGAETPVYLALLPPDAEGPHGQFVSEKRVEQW
UniProt Q6NZI2, sequence (Q6NZI2 whole entry, looked up): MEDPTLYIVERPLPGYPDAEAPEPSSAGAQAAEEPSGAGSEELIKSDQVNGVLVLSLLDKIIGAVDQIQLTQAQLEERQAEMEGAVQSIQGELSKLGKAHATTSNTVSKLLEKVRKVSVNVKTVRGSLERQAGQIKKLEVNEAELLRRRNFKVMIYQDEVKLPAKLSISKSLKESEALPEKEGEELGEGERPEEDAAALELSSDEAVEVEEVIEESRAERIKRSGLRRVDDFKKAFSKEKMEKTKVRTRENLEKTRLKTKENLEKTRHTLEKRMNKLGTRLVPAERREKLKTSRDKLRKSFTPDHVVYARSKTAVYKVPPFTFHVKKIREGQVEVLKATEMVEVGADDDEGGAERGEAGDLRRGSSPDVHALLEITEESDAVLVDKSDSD
UniProt P08174, sequence (P08174 whole entry, looked up): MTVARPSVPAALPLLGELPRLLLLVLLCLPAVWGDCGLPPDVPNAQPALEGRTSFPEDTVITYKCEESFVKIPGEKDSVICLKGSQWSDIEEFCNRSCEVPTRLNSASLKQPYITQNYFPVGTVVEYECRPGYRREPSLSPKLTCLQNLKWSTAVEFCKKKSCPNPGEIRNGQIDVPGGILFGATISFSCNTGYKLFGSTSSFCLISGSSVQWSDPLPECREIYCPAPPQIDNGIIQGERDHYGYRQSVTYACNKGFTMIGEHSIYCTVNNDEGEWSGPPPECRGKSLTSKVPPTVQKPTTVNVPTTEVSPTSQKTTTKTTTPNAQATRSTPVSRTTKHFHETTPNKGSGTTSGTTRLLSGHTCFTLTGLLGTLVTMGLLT
UniProt Q12996, sequence (Q12996 whole entry, looked up): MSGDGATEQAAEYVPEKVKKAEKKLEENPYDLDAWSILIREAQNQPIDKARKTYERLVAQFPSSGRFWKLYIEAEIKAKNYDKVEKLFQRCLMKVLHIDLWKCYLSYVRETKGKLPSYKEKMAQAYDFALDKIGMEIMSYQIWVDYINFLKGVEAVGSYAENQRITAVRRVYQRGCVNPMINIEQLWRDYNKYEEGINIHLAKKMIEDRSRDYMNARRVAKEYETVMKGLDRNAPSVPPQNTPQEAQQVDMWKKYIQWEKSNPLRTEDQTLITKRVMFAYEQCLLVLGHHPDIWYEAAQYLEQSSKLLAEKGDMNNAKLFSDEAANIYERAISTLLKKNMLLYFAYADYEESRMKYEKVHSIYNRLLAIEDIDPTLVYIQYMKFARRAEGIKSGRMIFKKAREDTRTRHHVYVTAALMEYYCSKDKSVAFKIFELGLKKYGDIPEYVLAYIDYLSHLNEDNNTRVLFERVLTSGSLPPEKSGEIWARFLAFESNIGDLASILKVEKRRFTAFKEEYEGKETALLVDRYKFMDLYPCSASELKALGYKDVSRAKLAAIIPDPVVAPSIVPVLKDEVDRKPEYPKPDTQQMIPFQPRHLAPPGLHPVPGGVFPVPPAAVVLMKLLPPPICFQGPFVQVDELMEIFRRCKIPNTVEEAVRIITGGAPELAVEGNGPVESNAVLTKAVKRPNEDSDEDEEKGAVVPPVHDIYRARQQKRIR

| Target | log2 fold change (erlotinib) | log2 fold change [1] | log2 fold change [2] | log2 fold change [3] | log2 fold change [4] | log2 fold change [5] | log2 fold change [6] | log2 fold change [7] | log2 fold change [8] | log2 fold change [9] | log2 fold change (IRAK-1-4 Inhibitor I) | log2 fold change (ibrutinib) | log2 fold change [10] | log2 fold change (ralimetinib) | log2 fold change [11] | log2 fold change [12] | log2 fold change [13] | log2 fold change (pinometostat) | log2 fold change [14] | log2 fold change [15] |
| --- | --- | --- | --- | --- | --- | --- | --- | --- | --- | --- | --- | --- | --- | --- | --- | --- | --- | --- | --- | --- |
| CKS1B (UniProt P61024) | -0.014 | 0 | 0.028 | -0.013 | 0.044 | 0.029 | 0.11 | -0.045 | -0.012 | 0.034 | -0.011 | -0.008 | -0.127 | 0.222 (active) | 0.001 | 0.027 | -0.031 | -0.044 | 0.036 | 0.054 |
| CCZ1 (UniProt P86791) | 0.027 | 0.046 | -0.003 | 0.064 | 0.034 | -0.017 | 0.031 | 0.011 | 0.016 | 0.011 | 0.063 | -0.001 | -0.039 | -0.051 | -0.05 | -0.287 (active) | 0.025 | 0.012 | -0.007 | 0.006 |
| CAVIN1 (UniProt Q6NZI2) | -0.06 | -0.085 | -0.309 | 0.121 | -0.04 | -0.002 | 0.274 | 0.07 | 0.062 | -0.137 | -0.064 | -0.002 | 0.011 | 0.393 | 0 | -0.156 | -0.011 | 0.2 | 0.06 | -0.437 (active) |
| CTBS (UniProt Q01459) | 0.037 | -0.008 | -0.1 | -0.023 | 0.039 | 0.013 | -0.089 | -0.002 | -0.083 | 0.048 | 0.073 | 0.067 | -0.082 | -0.035 | 0.018 | -0.151 | -0.028 | -0.009 | 0.1 | -0.061 |
| CERT isoform 3 (UniProt Q9Y5P4) | 0.05 | 0.083 | 0.018 | -0.009 | 0.039 | 0.005 | 0.044 | 0 | -0.054 | -0.007 | -0.052 | 0.017 | -0.382 (active) | 0.038 | 0.166 | 0.103 | 0.005 | 0.026 | -0.048 | -0.033 |
| CRTC1 isoform 2 (UniProt Q6UUV9) | 0.007 | 0.07 | -0.228 | 0.068 | 0.185 | -0.052 | -0.229 | -0.051 | -0.053 | 0.021 | 0.026 | -0.061 | -0.023 | 0.025 | -0.042 | 0.112 | -0.041 | -0.024 | – | 0.072 |
| CBR1 (UniProt P16152) | 0.011 | 0.066 | 0.115 | 0.008 | -0.009 | 0.028 | 0.186 | -0.038 | -0.027 | 0.057 | 0.023 | 0.009 | 0.031 | 0.097 | -0.007 | 0.061 | -0.088 | -0.035 | -0.009 | 0.028 |
| CD55 isoform 7 (UniProt P08174) | -0.065 | -0.002 | -0.031 | 0.036 | -0.121 | -0.015 | 0.011 | -0.062 | -0.079 | 0.008 | -0.043 | 0.071 | -0.008 | 0.016 | 0.037 | 0.155 | -0.012 | 0.019 | 0.02 | -0.054 |
| CDK8 (UniProt P49336) | -0.098 | -0.094 | -0.161 | 0.028 | -0.023 | 0.102 | -0.087 | 0.287 | -0.044 | 0.034 | 0.006 | -0.011 | 0.487 (active) | -0.174 | -0.15 | -0.067 | 0.096 | -0.057 | – | -0.005 |
| CLTB (UniProt P09497) | 0.106 | -0.042 | 0.038 | -0.05 | -0.02 | 0.039 | 0.069 | 0.028 | 0.008 | 0.023 | 0.053 | – | 0.089 | 0.061 | -0.021 | 0.024 | -0.067 | -0.07 | 0 | -0.007 |
| CDK5RAP1 (UniProt Q96SZ6) | 0.076 | -0.555 (active) | 0.046 | -0.025 | 0.134 | -0.03 | 0.069 | 0.078 | 0.072 | -0.029 | -0.067 | 0.018 | 0.111 | -0.057 | -0.055 | -0.066 | -0.015 | 0.025 | -0.038 | 0.099 |
| CSTF3 (UniProt Q12996) | -0.038 | 0.012 | -0.003 | 0.015 | 0.014 | 0.077 | -0.032 | 0.035 | 0.027 | -0.027 | 0.087 | 0 | 0.019 | -0.052 | -0.026 | 0.132 | -0.012 | 0.021 | -0.018 | 0.262 (active) |
